Five compounds from PubChem BioAssay (EPA / NIEHS) can be followed below.

Read-out in experiment [1]: Monokine induced gamma interferon (MIG), CXCL9 (gene 4283)
Nature of the experiment: BSK_3C_MIG: BioMAP Diversity Plus: 3C Assay for Monokine induced gamma interferon (MIG) Biomarker Activity (AID 2283021).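 As to AC50: MIG protein level measured by immunoassay in the treated endothelial cultures.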 As to conditions: primary human endothelial cells (HUVEC); actives raise or lower the signal. The method, boiled down:
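Primary human umbilical vein endothelial cells in the 3C system were exposed to chemical for 24 h, after which MIG was quantified by ELISA. Activity was fitted bidirectionally against DMSO as negative control and baseline.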

Experiment [2] deals with human Vitamin D Receptor (VDR), VDR (gene 7421) (UniProt P11473). In words: ATG_VDR_TRANS: Attagene TRANS-FACTORIAL HepG2 Assay for human Vitamin D Receptor (VDR) (AID 2283022; active = hit-call score of the fitted dose curve at least 0.9, where 1 is the maximum). The method, boiled down:
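HepG2 cells were transiently transfected with multiple GAL4-UAS reporter units, so signal reflects exogenous chimeric receptor-Gal4 activity. After 24 h compound exposure, reporter mRNA was measured by RT-PCR, fluorescent labelling and capillary electrophoresis, fitted for gain of signal versus DMSO.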

Experiment [3] in a line: BSK_3C_SRB: Viability Assessment in the BioMAP Diversity Plus: 3C Assay (AID 2283023).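 Also: fitted both ways against DMSO so a hit may be signal rise or drop.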 As to conditions: primary human endothelial cells (HUVEC). The method in brief: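 Primary human umbilical vein endothelial cells in the 3C system were read 24 h after compound dosing. Total protein was stained with 0.1% sulforhodamine B after 10% TCA fixation and read at 560 nm, with bidirectional fitting against DMSO as baseline.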

Read-out in experiment [4]: Matrix Metallopeptidase 1 (MMP1), MMP1 (gene 4312)
In words: BSK_BE3C_MMP1: BioMAP Diversity Plus: BE3C Assay for Matrix Metallopeptidase 1 (MMP1) Biomarker Activity (AID 2283024). Conditions: primary human bronchial epithelial cells; actives raise or lower the signal. The method in brief: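 Primary human bronchial epithelial cells were dosed with test chemicals, and MMP1 levels were measured by ELISA 24 h later. Data were fitted bidirectionally against DMSO as the negative control and activity baseline.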

Experiment [5] in a line: BSK_3C_Vis: BioMAP Diversity Plus: 3C Assay for Morphology Visualization (AID 2283025).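 Also: fitted both ways so gain or loss versus DMSO counts.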 As to conditions: primary human endothelial cells (HUVEC). The method, boiled down:
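Human umbilical vein endothelial cells in the 3C system were imaged by light microscopy 24 h after chemical dosing to record cell morphology. Activity was fitted bidirectionally against DMSO as negative control and baseline; the endpoint serves as a background control.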

Read-out in experiment [6]: Pselectin, SELP (gene 6403)
Nature of the experiment: BSK_4H_Pselectin: BioMAP Diversity Plus: 4H Assay for Pselectin Biomarker Activity (AID 2283026). Conditions: primary human endothelial cells (HUVEC); actives raise or lower the signal. The method in brief:
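Primary human umbilical vein endothelial cells were exposed to test chemical for 24 h, then cell-surface P-selectin was quantified by ELISA. Activity was fitted bidirectionally against DMSO as negative control and baseline.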

A short description of experiment [7]: BSK_4H_SRB: Viability Assessment in the BioMAP Diversity Plus: 4H Assay (AID 2283027).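 Also: cells exposed to compound for 24 h before staining.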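 As to AC50: curves fitted both ways versus DMSO so AC50 may be loss or gain.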 As to conditions: primary human endothelial cells (HUVEC). The method, boiled down: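 Human umbilical vein endothelial cells were dosed with chemical and, after 24 h, fixed with 10% TCA, stained with 0.1% sulforhodamine B, and read at 560 nm to give total protein as a cytotoxicity measure. Bidirectional fitting relative to DMSO control.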

Experiment [8] in a line: BSK_BE3C_SRB: Viability Assessment in the BioMAP Diversity Plus: BE3C Assay (AID 2283028). As to conditions: primary human bronchial epithelial cells. The method in brief:
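Human primary bronchial epithelial cells were exposed to test chemicals for 24 h. Total protein in parallel cultures was then measured by staining with 0.1% sulforhodamine B after 10% TCA fixation, with absorbance read at 560 nm. Activity was fitted bidirectionally against DMSO.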

Read-out in experiment [9]: Thrombomodulin, THBD (gene 7056)
Nature of the experiment: BSK_3C_Thrombomodulin: BioMAP Diversity Plus: 3C Assay for Thrombomodulin Biomarker Activity (AID 2283029). Conditions: primary human endothelial cells (HUVEC); actives raise or lower the signal. The method in brief:
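Primary human umbilical vein endothelial cells (3C system) were exposed to chemical for 24 h, then thrombomodulin levels were measured by ELISA. Activity was fitted bidirectionally against the DMSO negative control as baseline.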

Read-out in experiment [10]: Urokinase-type plasminogen activator receptor (uPAR), PLAUR (gene 5329)
Nature of the experiment: BSK_4H_uPAR: BioMAP Diversity Plus: 4H Assay for Urokinase-type plasminogen activator receptor (uPAR) Biomarker Activity (AID 2283030). As to conditions: primary human endothelial cells (HUVEC); actives raise or lower the signal. The method in brief: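 Primary human umbilical vein endothelial cells were exposed to chemical for 24 h before cell-surface uPAR was quantified by ELISA. Activity was fitted bidirectionally against the DMSO negative control baseline.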

Read-out in experiment [11]: Vascular endothelial growth factor receptor 2 (Homo sapiens) (UniProt P35968)
In words: BSK_4H_VEGFRII: BioMAP Diversity Plus: 4H Assay for Vascular endothelial growth factor receptor 2 (VEGFR2) Biomarker Activity (AID 2283031).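 As to AC50: cell-surface VEGFR2 protein level quantified by ELISA.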 Conditions: primary human endothelial cells (HUVEC); actives raise or lower the signal. The method, boiled down:
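Primary human umbilical vein endothelial cells in the BioMAP 4H system were dosed with test chemical, and 24 h later VEGFRII was measured by ELISA. Activity was fitted bidirectionally against DMSO as negative control and baseline.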

Read-out in experiment [12]: Human Leukocyte Antigen - DR isotype (HLADR), HLA-DRA (gene 3122)
Nature of the experiment: BSK_BE3C_HLADR: BioMAP Diversity Plus: BE3C Assay for Human Leukocyte Antigen - DR isotype (HLADR) Biomarker Activity (AID 2283032). As to conditions: primary human bronchial epithelial cells; actives raise or lower the signal. The method, boiled down: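 Human primary bronchial epithelial cells in the BE3C system were exposed to chemicals for 24 h, after which HLA-DR levels were quantified by ELISA. Activity was fitted bidirectionally, gain or loss of signal, against DMSO as negative control and baseline.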

Read-out in experiment [13]: Vascular cell adhesion molecule 1 (VCAM1), VCAM1 (gene 7412)
In words: BSK_4H_VCAM1: BioMAP Diversity Plus: 4H Assay for Vascular cell adhesion molecule 1 (VCAM1) Biomarker Activity (AID 2283033).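 As to outcome: cell-surface VCAM-1 protein measured by ELISA.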 Conditions: primary human endothelial cells (HUVEC); actives raise or lower the signal. The method in brief: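 Primary human umbilical vein endothelial cells were exposed to chemicals for 24 h, after which VCAM-1 was quantified by ELISA. Responses were fitted bidirectionally against DMSO as negative control and activity baseline.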

Read-out in experiment [14]: Interferon-gamma inducible Protein 10 (IP10), CXCL10 (gene 3627)
In words: BSK_BE3C_IP10: BioMAP Diversity Plus: BE3C Assay for Interferon-gamma inducible Protein 10 (IP10) Biomarker Activity (AID 2283034). Conditions: primary human bronchial epithelial cells; actives raise or lower the signal. The method, boiled down:
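Human primary bronchial epithelial cells were exposed to chemicals for 24 hours, after which IP-10 levels were measured by ELISA. Data were fitted bidirectionally against DMSO, which served as the negative control and activity baseline.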

Read-out in experiment [15]: Plasminogen activator inhibitor-1 (PAI1), SERPINE1 (gene 5054)
Nature of the experiment: BSK_BE3C_PAI1: BioMAP Diversity Plus: BE3C Assay for Plasminogen activator inhibitor-1 (PAI1) Biomarker Activity (AID 2283037). Conditions: primary human bronchial epithelial cells; actives raise or lower the signal. The method in brief:
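Human primary bronchial epithelial cells were exposed to chemical for 24 h, then PAI-1 was quantified by ELISA. Activity was fitted bidirectionally relative to the DMSO negative control baseline.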

Read-out in experiment [16]: urokinase plasminogen activator (uPA), PLAU (gene 5328)
In words: BSK_BE3C_uPA: BioMAP Diversity Plus: BE3C Assay for urokinase plasminogen activator (uPA) Biomarker Activity (AID 2283038).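 Also: uPA protein level quantified by ELISA in cell cultures; uPA read one day after compound addition.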 Conditions: primary human bronchial epithelial cells; actives raise or lower the signal. The method, boiled down:
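Human primary bronchial epithelial cells were exposed to chemical for 24 h, then uPA levels were measured by ELISA. Responses were fitted bidirectionally against DMSO as negative control and baseline. Parallel SRB staining of total protein gauged overt cytotoxicity.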

Read-out in experiment [17]: Urokinase-type plasminogen activator receptor (uPAR), PLAUR (gene 5329)
In words: BSK_BE3C_uPAR: BioMAP Diversity Plus: BE3C Assay for Urokinase-type plasminogen activator receptor (uPAR) Biomarker Activity (AID 2283039).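 Also: cells exposed to compound for one day before measurement.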 Conditions: primary human bronchial epithelial cells; actives raise or lower the signal. The method, boiled down: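 Primary human bronchial epithelial cells were dosed with chemical and harvested 24 h later; uPAR was quantified by ELISA. Activity was fitted bidirectionally against DMSO as negative control and baseline.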

Read-out in experiment [18]: Interleukin-6 (IL6), IL6 (gene 3569)
Nature of the experiment: BSK_CASM3C_IL6: BioMAP Diversity Plus: CASM3C Assay for Interleukin-6 (IL6) Biomarker Activity for (AID 2283040). Conditions: primary human coronary artery smooth muscle cells; actives raise or lower the signal.

Read-out in experiment [19]: Tissue plasminogen activator (tPA), PLAT (gene 5327)
In words: BSK_BE3C_tPA: BioMAP Diversity Plus: BE3C Assay for Tissue plasminogen activator (tPA) Biomarker Activity (AID 2283041).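 As to outcome: tPA level quantified by ELISA one day after compound addition.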 As to conditions: primary human bronchial epithelial cells; actives raise or lower the signal. The method, boiled down:
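Human primary bronchial epithelial cells were dosed with chemical and tPA biomarker levels measured by ELISA 24 hours later. Activity was fitted bidirectionally against DMSO as negative control and baseline.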

Read-out in experiment [20]: Monokine induced gamma interferon (MIG), CXCL9 (gene 4283)
In words: BSK_BE3C_MIG: BioMAP Diversity Plus: BE3C Assay for Monokine induced gamma interferon (MIG) Biomarker Activity (AID 2283035).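 Also: MIG protein measured by ELISA in BE3C cultures after 24 h of dosing.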 As to conditions: primary human bronchial epithelial cells; actives raise or lower the signal. The method, boiled down:
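ELISA read-out of MIG in human lung bronchial epithelial primary cultures, 24 h post-dosing. Bidirectional curve fit vs DMSO baseline.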

Structures are written as SMILES. Results filed as inconclusive are left out. A structure can be active in one record and inactive in another. Active and inactive are the calls of the source. The calls were made as follows, unless noted: active = hit-call score of the fitted dose curve at least 0.9, where 1 is the maximum; inactive = score below 0.9.

Sequence of human Vitamin D Receptor (VDR), VDR (gene 7421) (P11473 whole entry, looked up, the tested form may be a part): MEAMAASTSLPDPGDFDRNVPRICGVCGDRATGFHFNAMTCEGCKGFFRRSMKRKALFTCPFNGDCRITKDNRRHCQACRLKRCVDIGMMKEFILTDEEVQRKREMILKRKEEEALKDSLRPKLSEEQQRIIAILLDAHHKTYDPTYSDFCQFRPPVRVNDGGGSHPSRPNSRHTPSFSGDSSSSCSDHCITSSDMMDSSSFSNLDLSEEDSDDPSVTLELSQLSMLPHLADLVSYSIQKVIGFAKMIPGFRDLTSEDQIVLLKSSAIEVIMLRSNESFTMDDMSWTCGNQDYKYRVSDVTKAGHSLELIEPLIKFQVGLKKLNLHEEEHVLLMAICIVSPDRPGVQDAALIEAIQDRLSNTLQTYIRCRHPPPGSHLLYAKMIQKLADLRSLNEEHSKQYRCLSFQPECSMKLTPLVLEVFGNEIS

Turning to `C=C1CC/C=C(\C)CC[C@@H]2[C@@H]1CC2(C)C`, the AC50 (as a rule, the midpoint of the concentration-response curve, whichever way the signal moves) is 36.6 µM (active) in [1]; 29.8 µM (active) in experiment [3]; 20 µM (active) in [4]; 14.5 µM (active) in experiment [5]; 29.1 µM (active) in experiment [6]; 31.9 µM (active) in experiment [7]. In addition, the AC50 is 33.2 µM (active) in [10], 29.1 µM (active) in experiment [11], 29.8 µM (active) in [13] and 28.6 µM (active) in [14]. Moreover, the call in [2], in experiment [8], in experiment [9], in experiment [12], in experiment [15] and in experiment [16] was inactive. Besides, the outcome in experiment [17], in experiment [18] and in [19] was inactive.

On to `CCCCCCCCCCCCS`, for which the result in experiment [1], in experiment [2], in experiment [8], in [9], in experiment [10] and in [11] was inactive. Besides, the outcome in experiment [20], in experiment [15], in experiment [16], in [17], in experiment [18] and in experiment [19] was inactive. The AC50 is 26.5 µM (active) in experiment [3]; 20 µM (active) in experiment [4]; 20 µM (active) in experiment [5]; 20 µM (active) in experiment [6]; 29.6 µM (active) in [7]; 20 µM (active) in experiment [12]. In addition, the AC50 is 11.2 µM (active) in [13] and 20 µM (active) in experiment [14].

Consider `c1ccc2c(c1)-c1ccc3ccc4cccc5cc-2c1c3c45`, for which the outcome in experiment [1], in experiment [2], in [3], in experiment [4], in [6] and in [7] was inactive. The result in experiment [8], in experiment [9], in experiment [11], in experiment [14], in experiment [15] and in experiment [16] was inactive. In addition, the result in experiment [17], in [18] and in experiment [19] was inactive. In addition, the concentration at half-maximal activity (AC50) in [5] is 4.52 µM (active); in [10] it was 10 µM (active); in experiment [12], 2.57 µM (active); in experiment [13], 3.53 µM (active).

In the case of `c1ccc(OCCOc2ccccc2)cc1`, the outcome in experiment [1], in [2], in experiment [3], in experiment [4], in experiment [6] and in experiment [7] was inactive. Besides, the outcome in [8], in experiment [9], in experiment [10], in [11], in experiment [12] and in experiment [13] was inactive. For the same compound, the result in experiment [14], in experiment [15], in [16], in [17], in experiment [18] and in experiment [19] was inactive. Also, the AC50 in [4] is 0.0654 µM (active).

On to `CC(=O)OCC=C(C)CCC=C(C)CCC=C(C)C`, for which the outcome in experiment [1], in experiment [2], in [3], in [4], in experiment [5] and in [6] was inactive. Further, the outcome in experiment [7], in experiment [8], in experiment [9], in experiment [10], in experiment [11] and in experiment [13] was inactive. Further, the outcome in experiment [20], in experiment [16], in [17] and in experiment [18] was inactive. The AC50 in [12] was 3.97 µM (active); in experiment [14], 8.81 µM (active); in [15], 0.016 µM (active); in experiment [19], 3.97 µM (active).
